Assay results taken from PubChem BioAssay (Tox21).
Values joined by “and” are separate entries in the source; they are usually repeats but may differ in a detail not shown here. Equal values may be shown once. Results filed as inconclusive are left out. A call without a number means that no potency is given here. More than one record can exist for a structure, and the calls need not agree. Active and inactive are the calls of the source. Calls follow the shape of the dose curve; as a rule, active = well fitted cell-killing curve with a large enough effect in the repeat runs; inconclusive = weak or mixed curves, or effect the other way; inactive = flat fitted curve, though single readings scatter.
Potency is read from the fitted curve at half-maximal effect.

Test: qHTS RealTime-Glo MT Cell Viability Assay in HEK293 cells - 32 hour (AID 1224868); also: nearly all actives have a fitted effect of over 50% in size
Settings: RealTime-Glo luminescence; series mostly up to 76.8 µM
Text: National Center for Advancing Translational Sciences [NCATS]
NIH Chemical Genomics Center [NCGC]
U.S. Environmental Protection Agency [EPA]
National Institutes of Environmental Health Sciences [NIEHS]
National Toxicology Program [NTP]
U.S. Food and Drug Administration [FDA]
Measure of cell viability is critical in the cell-base assay. Analysis of cell viability is necessary for the characterization of cell responses to cytotoxic drugs and environmental stress. A RealTime-Glo MT Cell Viability Assay to monitor cell viability in real time of continues cell culture during 40 hours of compound treatment was used to screen Tox21 10K library compounds in Hek293 cells. The RealTime-Glo MT Cell Viability Assay is a nonlytic, homogeneous, bioluminescent method to measure cell viability in real time using a simple, plate-based method. The assay involves adding NanoLuc luciferase and a cell-permeant prosubstrate to cells in culture. Viable cells reduce the proprietary prosubstrate to generate a substrate for NanoLuc luciferase. This substrate diffuses from cells into the surrounding culture medium, where it is rapidly used by the NanoLuc Enzyme to produce a luminescent signal. The signal correlates with the number of viable cells, making the assay well suited for cytotoxicity studies.
Tox21 Assay Protocol Summary:
The mixture of Hek293 cell suspension and reagents were dispensed at 600cells/6 ul/well in 1536-well tissue culture treated black solid bottom plates using a Multidrop dispenser. After the assay plates were incubated at a 37 C/5% CO2 incubator for 5 hours, 23 nL of compounds dissolved in DMSO, positive and negative controls was transferred to the assay plate by a pintool work station. The plates were incubated at 37 C for 40 hours. The luminescence intensity were measured at 0h, 8h, 16h, 24h, 32h and 40h time points using ViewLux plate reader during compound treatment.
In the case of `CC(=O)Oc1ccc(C)cc1`, the Potency was “inactive”. With `CCCCOC(=O)c1ccc(N)cc1` the Potency was “inactive”. With `Nc1ccc(Cl)c(N)c1` the Potency was “inactive”. With `CC1(C)OC[C@@H]2O[C@@]3(C(=O)O)OC(C)(C)O[C@H]3[C@@H]2O1` the Potency was “inactive”. In the case of `CC(C)(Oc1ccc(CCNC(=O)c2ccc(Cl)cc2)cc1)C(=O)O`, the Potency was “inactive”. For `Clc1ccccn1`, the Potency was “inactive”. With `CCCCCCCCCCCCCCCCO` the Potency was “inactive”. In the case of `O=C(OCC1CCC2OC2C1)C1CCC2OC2C1` (stereo not given), the Potency was “inactive”. For `CN1C(=O)CC[C@H]1c1cccnc1`, the Potency was “inactive”. For `CN(C)c1ccc(O)c2c1C[C@H]1C[C@H]3[C@H](N(C)C)C(=O)C(C(N)=O)=C(O)[C@@]3(O)C(=O)C1=C2O`, the Potency was “inactive”. In the case of `CC(C)CC(C)O` (stereo not given), the Potency was “inactive”. For `CCCCCCCCCCN`, the Potency was “inactive”. For `CCOCCOCCOCCO`, the Potency was “inactive”. With `CC(=O)c1ccc(O)cc1` the Potency was “inactive”. In the case of `CC(C)c1cccc(C(C)C)c1`, the Potency was “inactive”. For `O=C1c2ccccc2CCc2ccccc21`, the Potency was “inactive”. With `CN(C)c1ccc(Cc2ccc(N(C)C)cc2)cc1` the Potency was 22 µM (active) and 21.9 µM (active). With `CCCCCCCCCCCCCCCC(=O)OC(C)C` the Potency was “inactive”. With `Cc1ccc(S(=O)(=O)N=C=O)cc1` the Potency was “inactive”. With `OC1C(O)C(O)C(O)C(O)C1O` (stereo not given) the Potency was “inactive”. In the case of `O=C(O)/C=C/C(=O)O`, the Potency was “inactive”. With `CC(=O)CCC=C(C)C` the Potency was “inactive”. For `N[C@H](Cc1c[nH]c2ccccc12)C(=O)O`, the Potency was “inactive”. For `CC(C)(C#N)c1cc(Cn2cncn2)cc(C(C)(C)C#N)c1`, the Potency was “inactive”. For `CCOC(=O)c1ccc(N)cc1`, the Potency was “inactive”. For `CCCCCCCCCCCC(=O)OC`, the Potency was “inactive”. For `Cc1ccc(C(C)C)c(O)c1`, the Potency was “inactive”. With `CNC(=S)N(C)C` the Potency was “inactive and 11.6 µM (active)”. With `CCCCCCO` the Potency was “inactive”. With `C=Cc1ccc(C)cc1` the Potency was “inactive”. For `C[Si]1(C)O[Si](C)(C)O[Si](C)(C)O[Si](C)(C)O1`, the Potency was “inactive”. In the case of `O=C(O)c1ccc(S(=O)(=O)N(Cl)Cl)cc1`, the Potency was 49.3 µM (active) and inactive. For `CCCCCCC=O`, the Potency was “inactive”. With `C=C(C)[C@H]1CC=C(C)C(=O)C1` the Potency was “inactive”. For `O=c1[nH]cnc2[nH]ncc12`, the Potency was “inactive”. With `C[C@]12CC[C@@H]3c4ccc(O)cc4CC[C@H]3[C@@H]1C[C@@H](O)[C@@H]2O` the Potency was “inactive”. For `CC(=O)OCc1ccccc1`, the Potency was “inactive”. For `CC(C)OC(=O)COc1ccc(Cl)cc1Cl`, the Potency was “inactive”. With `CC(C)CCCCCCCOC(=O)CCCCC(=O)OCCCCCCCC(C)C` the Potency was “inactive”. In the case of `CC1(C)S[C@@H]2[C@H](NC(=O)COc3ccccc3)C(=O)N2[C@H]1C(=O)O`, the Potency was “inactive”.
